# Reference: paper PMC7862700, “An all-to-all approach to the identification of sequence-specific readers for epigenetic DNA modifications on cytosine”
# Experiments:
# Experiment in all cases: DAPPL (digital affinity profiling via proximity ligation, sequencing); 10 mM Tris-HCl pH 7.5, 50 mM NaCl, 1 mM DTT, 4% glycerol, room temperature, 30 min; GST-TFs on glutathione beads, 16-mer random dsDNA library, 0.1% formaldehyde crosslink after washing; high values mean tight binding
# Details in all cases: protein: recombinant; tags: N-terminal GST; dsDNA, one strand shown
# FLI1 = molecular target: T1, FLI1 (Homo sapiens, UniProt Q01543 1-452)
# T1 sequence: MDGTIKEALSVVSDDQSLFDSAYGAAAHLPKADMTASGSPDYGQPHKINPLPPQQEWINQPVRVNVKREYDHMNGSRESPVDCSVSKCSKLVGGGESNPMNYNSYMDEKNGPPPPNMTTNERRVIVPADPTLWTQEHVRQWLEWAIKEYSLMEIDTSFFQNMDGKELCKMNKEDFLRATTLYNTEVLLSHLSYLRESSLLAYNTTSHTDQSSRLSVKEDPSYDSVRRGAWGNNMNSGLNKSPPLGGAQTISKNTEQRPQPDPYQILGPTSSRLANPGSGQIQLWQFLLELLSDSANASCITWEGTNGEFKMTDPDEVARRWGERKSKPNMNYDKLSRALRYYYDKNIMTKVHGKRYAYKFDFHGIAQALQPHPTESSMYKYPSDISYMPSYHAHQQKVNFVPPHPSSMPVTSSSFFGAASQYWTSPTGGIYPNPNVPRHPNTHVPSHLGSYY
# Summary of the method: (§1)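 Binding signal is defined as a hexamer's read frequency for one factor over its frequency for the tag-only sample. To obtain reads, GST-fused human transcription factors were expressed in yeast, captured on glutathione beads, barcoded with DNA and pooled with that sample. Pools met 200 nmole of a 16-mer random double-stranded DNA library in Tris/NaCl/DTT/glycerol buffer for 30 min at room temperature before washing, 0.1% formaldehyde crosslinking, proximity ligation (BsaI/T4 ligase, 1 h, 37 °C), PCR and Illumina NextSeq500 sequencing.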
# ELK1 = molecular target: T2, ELK1 (Homo sapiens, UniProt P19419 1-428)
# T2 sequence: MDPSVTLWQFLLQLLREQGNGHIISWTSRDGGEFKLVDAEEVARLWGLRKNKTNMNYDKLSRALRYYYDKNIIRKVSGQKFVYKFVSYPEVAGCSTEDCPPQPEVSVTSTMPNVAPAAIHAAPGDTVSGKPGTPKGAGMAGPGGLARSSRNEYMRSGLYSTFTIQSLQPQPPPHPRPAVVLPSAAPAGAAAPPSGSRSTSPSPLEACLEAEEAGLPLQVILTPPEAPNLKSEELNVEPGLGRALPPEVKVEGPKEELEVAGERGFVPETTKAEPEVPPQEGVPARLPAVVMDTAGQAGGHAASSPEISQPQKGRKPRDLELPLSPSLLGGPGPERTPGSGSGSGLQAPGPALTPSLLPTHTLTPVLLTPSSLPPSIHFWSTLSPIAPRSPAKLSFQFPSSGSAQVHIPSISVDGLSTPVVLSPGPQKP
# Summary of the method: as §1
# GABPA = molecular target: T3, GABPA (Homo sapiens, UniProt Q06546 1-454)
# T3 sequence: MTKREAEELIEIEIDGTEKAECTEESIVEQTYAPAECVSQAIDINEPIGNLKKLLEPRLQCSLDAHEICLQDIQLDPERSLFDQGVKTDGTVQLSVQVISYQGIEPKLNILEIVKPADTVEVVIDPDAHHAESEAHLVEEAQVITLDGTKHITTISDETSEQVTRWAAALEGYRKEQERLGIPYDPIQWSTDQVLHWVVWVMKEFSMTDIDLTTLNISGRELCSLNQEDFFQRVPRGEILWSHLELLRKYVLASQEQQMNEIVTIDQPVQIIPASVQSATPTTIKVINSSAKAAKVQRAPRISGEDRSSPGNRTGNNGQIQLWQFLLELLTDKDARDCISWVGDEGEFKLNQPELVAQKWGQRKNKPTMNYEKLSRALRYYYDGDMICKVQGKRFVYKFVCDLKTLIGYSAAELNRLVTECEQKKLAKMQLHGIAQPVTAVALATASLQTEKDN
# Summary of the method: as §1
# ERG = molecular target: T4, ERG (Homo sapiens, UniProt P11308 1-479)
# T4 sequence: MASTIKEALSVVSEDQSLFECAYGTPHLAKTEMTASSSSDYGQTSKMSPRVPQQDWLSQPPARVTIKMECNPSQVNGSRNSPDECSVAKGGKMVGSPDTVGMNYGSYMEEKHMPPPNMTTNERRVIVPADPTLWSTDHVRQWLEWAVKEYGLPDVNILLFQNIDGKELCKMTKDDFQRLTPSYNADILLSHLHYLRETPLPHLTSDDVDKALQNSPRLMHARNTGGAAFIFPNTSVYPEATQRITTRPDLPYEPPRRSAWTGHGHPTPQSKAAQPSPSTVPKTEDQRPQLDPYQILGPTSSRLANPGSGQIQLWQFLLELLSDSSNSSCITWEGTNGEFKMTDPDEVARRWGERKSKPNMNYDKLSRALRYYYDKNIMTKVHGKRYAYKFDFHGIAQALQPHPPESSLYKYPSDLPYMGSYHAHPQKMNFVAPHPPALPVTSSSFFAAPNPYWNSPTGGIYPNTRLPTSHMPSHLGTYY
# Summary of the method: as §1
# ELF1 = ELF1 (Homo sapiens, UniProt P32519 1-619)
# Sequence of ELF1 (P32519 whole entry): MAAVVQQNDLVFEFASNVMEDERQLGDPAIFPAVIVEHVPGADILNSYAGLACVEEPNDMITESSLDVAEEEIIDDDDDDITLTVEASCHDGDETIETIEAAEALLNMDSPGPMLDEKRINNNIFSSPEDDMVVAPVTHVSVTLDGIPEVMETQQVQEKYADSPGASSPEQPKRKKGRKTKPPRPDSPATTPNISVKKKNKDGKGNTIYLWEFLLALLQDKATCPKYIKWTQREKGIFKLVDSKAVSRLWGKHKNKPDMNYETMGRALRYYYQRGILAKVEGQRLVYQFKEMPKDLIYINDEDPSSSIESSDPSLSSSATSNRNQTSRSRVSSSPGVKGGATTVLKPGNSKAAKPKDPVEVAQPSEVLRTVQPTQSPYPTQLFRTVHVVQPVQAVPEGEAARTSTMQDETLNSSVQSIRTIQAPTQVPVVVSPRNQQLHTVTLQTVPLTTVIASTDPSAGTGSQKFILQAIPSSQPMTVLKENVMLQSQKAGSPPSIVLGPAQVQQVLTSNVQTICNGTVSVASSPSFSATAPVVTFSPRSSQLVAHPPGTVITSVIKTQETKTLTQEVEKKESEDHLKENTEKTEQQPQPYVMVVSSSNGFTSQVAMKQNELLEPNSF
# Summary of the method: as §1
# EHF = molecular target: T5, EHF (Homo sapiens, UniProt Q9NZC4 1-300)
# T5 sequence: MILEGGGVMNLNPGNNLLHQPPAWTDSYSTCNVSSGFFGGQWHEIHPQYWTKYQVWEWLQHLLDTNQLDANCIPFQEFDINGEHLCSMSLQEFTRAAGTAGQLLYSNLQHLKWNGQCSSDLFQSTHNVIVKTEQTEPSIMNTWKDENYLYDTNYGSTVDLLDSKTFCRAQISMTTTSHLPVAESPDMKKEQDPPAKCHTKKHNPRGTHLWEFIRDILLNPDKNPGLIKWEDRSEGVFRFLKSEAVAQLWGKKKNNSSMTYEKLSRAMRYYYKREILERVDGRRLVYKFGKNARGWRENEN
# Summary of the method: as §1
# SPI1 = SPI1 (Homo sapiens, UniProt P17947 1-270)
# Summary of the method: as §1
# SPIB = SPIB (Homo sapiens, UniProt Q01892 1-262)
# Sequence of SPIB (Q01892 whole entry): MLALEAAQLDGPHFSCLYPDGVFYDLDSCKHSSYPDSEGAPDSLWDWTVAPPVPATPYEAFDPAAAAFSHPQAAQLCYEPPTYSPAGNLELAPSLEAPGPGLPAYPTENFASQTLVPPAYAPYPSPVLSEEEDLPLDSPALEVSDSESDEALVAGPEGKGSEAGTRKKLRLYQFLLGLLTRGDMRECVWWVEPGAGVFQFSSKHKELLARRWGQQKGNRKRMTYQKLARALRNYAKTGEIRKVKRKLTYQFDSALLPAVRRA
# Summary of the method: as §1
# ELK3 = molecular target: T6, ELK3 (Homo sapiens, UniProt P41970 1-407)
# T6 sequence: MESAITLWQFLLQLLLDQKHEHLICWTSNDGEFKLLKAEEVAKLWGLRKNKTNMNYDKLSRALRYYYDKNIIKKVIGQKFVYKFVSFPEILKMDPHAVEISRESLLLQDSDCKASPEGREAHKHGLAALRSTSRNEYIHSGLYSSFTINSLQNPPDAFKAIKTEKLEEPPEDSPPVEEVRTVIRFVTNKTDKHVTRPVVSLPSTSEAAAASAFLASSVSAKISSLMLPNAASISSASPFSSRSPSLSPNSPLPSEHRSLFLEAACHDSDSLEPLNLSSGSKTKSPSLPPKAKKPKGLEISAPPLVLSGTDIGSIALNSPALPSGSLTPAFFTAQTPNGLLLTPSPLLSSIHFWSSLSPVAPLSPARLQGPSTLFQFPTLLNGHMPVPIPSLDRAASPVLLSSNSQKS
# Summary of the method: as §1
# FEV = molecular target: T7, FEV (Homo sapiens, UniProt Q99581 1-238)
# T7 sequence: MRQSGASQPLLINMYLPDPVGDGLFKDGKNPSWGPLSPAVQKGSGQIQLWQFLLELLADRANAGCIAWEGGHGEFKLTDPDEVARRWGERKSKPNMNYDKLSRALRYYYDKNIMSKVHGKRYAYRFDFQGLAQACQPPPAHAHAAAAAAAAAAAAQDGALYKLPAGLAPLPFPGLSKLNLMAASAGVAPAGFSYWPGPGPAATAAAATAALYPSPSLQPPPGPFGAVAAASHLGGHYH
# Summary of the method: as §1
# ETV5 = ETV5 (Homo sapiens, UniProt P41161 1-510)
# Sequence of ETV5 (P41161 whole entry): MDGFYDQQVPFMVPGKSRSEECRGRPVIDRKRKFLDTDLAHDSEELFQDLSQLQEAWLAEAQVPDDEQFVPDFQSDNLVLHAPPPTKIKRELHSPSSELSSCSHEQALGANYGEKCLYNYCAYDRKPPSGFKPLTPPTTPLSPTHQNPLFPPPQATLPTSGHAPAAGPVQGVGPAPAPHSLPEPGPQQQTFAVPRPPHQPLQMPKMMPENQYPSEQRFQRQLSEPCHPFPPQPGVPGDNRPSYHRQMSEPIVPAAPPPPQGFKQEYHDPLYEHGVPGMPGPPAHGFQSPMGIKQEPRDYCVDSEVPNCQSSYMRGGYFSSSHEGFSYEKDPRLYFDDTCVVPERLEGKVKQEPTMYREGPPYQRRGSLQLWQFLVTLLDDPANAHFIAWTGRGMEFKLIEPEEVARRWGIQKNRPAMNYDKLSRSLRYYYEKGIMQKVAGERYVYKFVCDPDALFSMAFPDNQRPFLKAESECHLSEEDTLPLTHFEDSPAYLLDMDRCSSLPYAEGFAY
# Summary of the method: as §1
# SPIC = molecular target: T8, SPIC (Homo sapiens, UniProt Q8N5J4 1-248)
# T8 sequence: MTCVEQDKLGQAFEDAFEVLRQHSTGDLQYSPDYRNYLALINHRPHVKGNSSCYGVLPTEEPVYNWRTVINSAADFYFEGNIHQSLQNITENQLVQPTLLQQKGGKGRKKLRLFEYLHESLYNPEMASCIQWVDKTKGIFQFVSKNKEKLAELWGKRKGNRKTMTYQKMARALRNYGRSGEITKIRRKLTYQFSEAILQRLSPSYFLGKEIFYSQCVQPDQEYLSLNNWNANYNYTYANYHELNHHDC
# Summary of the method: as §1
# ELF4 = ELF4 (Homo sapiens, UniProt Q99607 1-663)
# Sequence of ELF4 (Q99607 whole entry): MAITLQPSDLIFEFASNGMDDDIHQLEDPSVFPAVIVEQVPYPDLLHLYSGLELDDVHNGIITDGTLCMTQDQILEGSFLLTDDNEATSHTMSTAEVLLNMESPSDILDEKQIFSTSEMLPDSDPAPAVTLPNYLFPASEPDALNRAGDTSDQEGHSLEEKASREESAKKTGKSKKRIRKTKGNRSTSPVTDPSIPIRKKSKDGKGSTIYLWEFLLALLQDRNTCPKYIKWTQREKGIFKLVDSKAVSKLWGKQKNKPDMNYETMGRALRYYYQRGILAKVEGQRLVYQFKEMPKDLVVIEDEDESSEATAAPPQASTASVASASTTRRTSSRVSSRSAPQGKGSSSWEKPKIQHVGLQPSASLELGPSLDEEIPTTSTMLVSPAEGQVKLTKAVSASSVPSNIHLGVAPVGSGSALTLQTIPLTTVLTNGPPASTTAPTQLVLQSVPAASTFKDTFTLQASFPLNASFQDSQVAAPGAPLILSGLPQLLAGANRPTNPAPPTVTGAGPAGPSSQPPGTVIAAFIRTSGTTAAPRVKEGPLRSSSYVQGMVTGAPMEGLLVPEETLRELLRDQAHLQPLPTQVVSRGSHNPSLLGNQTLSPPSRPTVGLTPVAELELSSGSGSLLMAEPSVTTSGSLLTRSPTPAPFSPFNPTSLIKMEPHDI
# Summary of the method: as §1
# ELK4 = molecular target: T9, ELK4 (Homo sapiens, UniProt P28324-2 1-405)
# T9 sequence: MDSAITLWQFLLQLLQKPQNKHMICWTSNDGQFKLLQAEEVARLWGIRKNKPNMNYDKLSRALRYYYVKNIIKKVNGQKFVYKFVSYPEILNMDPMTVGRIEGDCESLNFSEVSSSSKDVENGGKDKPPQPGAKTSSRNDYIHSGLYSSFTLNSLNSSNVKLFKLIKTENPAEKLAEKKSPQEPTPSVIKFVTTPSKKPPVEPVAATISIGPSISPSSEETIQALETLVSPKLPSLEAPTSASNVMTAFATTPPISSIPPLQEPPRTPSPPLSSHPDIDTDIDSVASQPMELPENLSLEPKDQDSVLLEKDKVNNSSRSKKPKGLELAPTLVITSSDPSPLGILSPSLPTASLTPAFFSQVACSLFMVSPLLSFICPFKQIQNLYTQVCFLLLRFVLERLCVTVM
# Summary of the method: as §1
# ETV2 = molecular target: T10, ETV2 (Homo sapiens, UniProt O00321 1-342)
# T10 sequence: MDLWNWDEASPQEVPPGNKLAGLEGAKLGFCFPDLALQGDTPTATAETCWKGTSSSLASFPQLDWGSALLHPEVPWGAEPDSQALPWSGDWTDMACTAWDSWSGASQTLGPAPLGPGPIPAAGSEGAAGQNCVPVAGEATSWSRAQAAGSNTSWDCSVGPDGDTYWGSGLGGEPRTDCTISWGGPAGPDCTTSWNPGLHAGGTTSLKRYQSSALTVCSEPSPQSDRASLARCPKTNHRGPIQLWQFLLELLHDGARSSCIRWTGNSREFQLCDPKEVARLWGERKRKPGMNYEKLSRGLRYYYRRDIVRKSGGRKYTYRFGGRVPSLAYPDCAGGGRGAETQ
# Summary of the method: as §1
# ETV1 = ETV1 (Homo sapiens, UniProt P50549 1-477)
# Sequence of ETV1 (P50549 whole entry): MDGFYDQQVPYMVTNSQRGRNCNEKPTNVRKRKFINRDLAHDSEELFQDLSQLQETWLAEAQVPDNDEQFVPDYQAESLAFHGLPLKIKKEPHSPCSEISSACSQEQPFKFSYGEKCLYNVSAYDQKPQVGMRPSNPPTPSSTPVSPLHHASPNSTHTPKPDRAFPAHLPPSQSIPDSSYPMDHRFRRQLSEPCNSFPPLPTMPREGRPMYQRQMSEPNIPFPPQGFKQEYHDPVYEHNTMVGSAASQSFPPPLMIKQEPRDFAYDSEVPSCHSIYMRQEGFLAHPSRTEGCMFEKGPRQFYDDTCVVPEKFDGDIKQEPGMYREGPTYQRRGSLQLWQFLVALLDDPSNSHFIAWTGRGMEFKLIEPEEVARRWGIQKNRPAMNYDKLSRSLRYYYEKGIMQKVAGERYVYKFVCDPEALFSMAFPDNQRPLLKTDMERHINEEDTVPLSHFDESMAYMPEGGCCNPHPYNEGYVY
# Summary of the method: as §1
sequence,measurement,setting,value
GCCCGC,binding signal,FLI1,"1.09 fold enrichment (6-mer frequency, TF over GST control)"
same,binding signal,ELK1,"1.15 fold enrichment (6-mer frequency, TF over GST control)"
same,binding signal,GABPA,"1.1 fold enrichment (6-mer frequency, TF over GST control)"
same,binding signal,ERG,"1.1 fold enrichment (6-mer frequency, TF over GST control)"
same,binding signal,ELF1,"1.07 fold enrichment (6-mer frequency, TF over GST control)"
same,binding signal,EHF,"1.09 fold enrichment (6-mer frequency, TF over GST control)"
same,binding signal,SPI1,"1.01 fold enrichment (6-mer frequency, TF over GST control)"
same,binding signal,SPIB,"1.03 fold enrichment (6-mer frequency, TF over GST control)"
same,binding signal,ELK3,"1.24 fold enrichment (6-mer frequency, TF over GST control)"
same,binding signal,FEV,"1.11 fold enrichment (6-mer frequency, TF over GST control)"
same,binding signal,ETV5,"1.02 fold enrichment (6-mer frequency, TF over GST control)"
same,binding signal,SPIC,"1.34 fold enrichment (6-mer frequency, TF over GST control)"
same,binding signal,ELF4,"1.19 fold enrichment (6-mer frequency, TF over GST control)"
same,binding signal,ELK4,"1.15 fold enrichment (6-mer frequency, TF over GST control)"
same,binding signal,ETV2,"1.16 fold enrichment (6-mer frequency, TF over GST control)"
same,binding signal,ETV1,"1.06 fold enrichment (6-mer frequency, TF over GST control)"
